Assay [1] in a line: qHTS assay to identify small molecule antagonists of the glucocorticoid receptor (GR) signaling pathway - cell viability counter screen (AID 720693). Also: nearly all actives have a fitted effect of over 55% in size. A general note: In qHTS, concentration-response curves come from the screen itself.
Assay [2] can be described thus: qHTS assay for identifying genotoxic compounds that show differential cytotoxicity against isogenic chicken DT40 cell lines with known DNA damage response pathways - wild type cell line (AID 743012). Also: nearly all actives have a fitted effect of over 60% in size. Also: potency is read from the fitted curve at half-maximal effect. Put shortly: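 First, wild type DT40 cells were plated at 300 per well and equilibrated about 0.5 h at 37 C/5% CO2. Next, compounds in DMSO were added and exposure lasted 40 h. Finally, CellTiter-Glo was added for 30 min at room temperature and luminescence recorded.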

The nature of assay [3]: qHTS assay for identifying genotoxic compounds that show differential cytotoxicity against isogenic chicken DT40 cell lines with known DNA damage response pathways - Rev3 mutant cell line (AID 743014). Also: nearly all actives have a fitted effect of over 55% in size. Also: potency is read from the fitted curve at half-maximal effect.
Assay [4] can be described thus: qHTS assay to identify small molecule antagonists of the androgen receptor (AR) signaling pathway - cell viability counter screen (AID 743033; also: nearly all actives have a fitted effect of over 45% in size).
Assay [5] in a line: qHTS assay to identify small molecule antagonists of the androgen receptor (AR) signaling pathway using the MDA cell line - cell viability counter screen (AID 743041; also: nearly all actives have a fitted effect of over 45% in size). The procedure, abridged:
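MDA-kb2 AR-luc cells (MMTV-luciferase, AR/GR responsive) treated with compounds plus R1881 agonist for 16 h at 37C. CellTiter-Fluor added at 15.5 h; fluorescence read after 30 min in the same wells.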

Assay [6] is described as follows: qHTS assay to identify small molecule antagonists of the thyroid receptor (TR) signaling pathway - cell viability counter screen (AID 743064). Also: nearly all actives have a fitted effect of over 50% in size. Also: potency is read from the fitted curve at half-maximal effect. Put shortly:
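CellTiter-Fluor readout, 30 min at 37 °C/5% CO2, following 23.5 h incubation of GH3.TRE-Luc cells with test compound and 1 nM T3 (final).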

The nature of assay [7]: qHTS assay to identify small molecule antagonists of the thyroid receptor (TR) signaling pathway (AID 743065). Also: nearly all actives have a fitted effect of over 55% in size. Also: potency is read from the fitted curve at half-maximal effect. The procedure, abridged:
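GH3.TRE-Luc rat pituitary cells (two TREs driving luciferase) were dosed with compound, then stimulated with 1 nM T3 (final) for 23.5 h at 37 C. ONE-Glo luminescence was the read-out, with CellTiter-Fluor fluorescence as the cytotoxicity counter-screen.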

For assay [8], the system named is thyroid hormone receptor (rat, GH3 cells). Briefly: qHTS assay to identify small molecule agonists of the thyroid receptor (TR) signaling pathway (AID 743066; calls by dose curve).
Assay [9] can be described thus: qHTS assay to identify small molecule antagonists of the estrogen receptor alpha (ER-alpha) signaling pathway - cell viability counter screen (AID 743074; calls by dose curve;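 also: HEK293 cells carrying ER-alpha-UAS-bla reporter stimulated with 17beta-estradiol; nearly all actives have a fitted effect of over 45% in size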).
Assay [10] addresses Estrogen receptor (Homo sapiens) (UniProt P03372). As to the kind of experiment: qHTS assay to identify small molecule agonists of the estrogen receptor alpha (ER-alpha) signaling pathway (AID 743075; calls by dose curve).
Assay [11] shares this target. Briefly: qHTS assay to identify small molecule agonists of the estrogen receptor alpha (ER-alpha) signaling pathway using the BG1 cell line (AID 743079). Also: nearly all actives have a fitted effect of over 20% in size. Also: potency is read from the fitted curve at half-maximal effect.
Assay [12] in a line: qHTS assay to identify small molecule antagonists of the estrogen receptor alpha (ER-alpha) signaling pathway using the BG1 cell line (AID 743080; calls by dose curve;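 also: BG1 cells stimulated with 17beta-estradiol alongside compound; series mostly up to about 70 µM; nearly all actives have a fitted effect of over 25% in size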). Put shortly: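 BG1-Luc-4E2 cells (endogenous full-length ER-alpha, stable 4×ERE-luciferase) were starved 5 days in phenol-red-free medium with 10% charcoal-stripped FBS, plated 24 h, then given compound plus 17beta-estradiol for 21.5 h at 37 C; ONE-Glo luminescence read after 30 min.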

Assay [13] deals with Aromatase (Homo sapiens) (UniProt P11511). As to the kind of experiment: qHTS assay to identify aromatase inhibitors (AID 743083). Also: nearly all actives have a fitted effect of over 55% in size. Also: potency is read from the fitted curve at half-maximal effect.
Chain of Aromatase (Homo sapiens) (P11511 whole entry, looked up): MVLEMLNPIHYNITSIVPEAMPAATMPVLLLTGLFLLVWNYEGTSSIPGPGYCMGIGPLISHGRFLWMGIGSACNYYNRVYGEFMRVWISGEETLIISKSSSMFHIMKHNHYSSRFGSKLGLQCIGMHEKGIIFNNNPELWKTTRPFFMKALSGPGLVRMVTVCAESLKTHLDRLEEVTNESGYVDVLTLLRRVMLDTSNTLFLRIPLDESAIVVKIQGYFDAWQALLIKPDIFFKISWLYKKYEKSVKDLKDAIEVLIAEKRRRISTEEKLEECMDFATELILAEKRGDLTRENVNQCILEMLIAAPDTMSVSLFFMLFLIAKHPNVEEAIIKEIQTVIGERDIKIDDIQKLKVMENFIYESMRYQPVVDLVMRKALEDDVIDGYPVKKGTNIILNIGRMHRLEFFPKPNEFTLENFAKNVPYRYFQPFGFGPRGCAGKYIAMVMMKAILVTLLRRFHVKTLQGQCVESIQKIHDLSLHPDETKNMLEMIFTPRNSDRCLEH
A short description of assay [14]: qHTS assay for identifying genotoxic compounds that show differential cytotoxicity against isogenic chicken DT40 cell lines with known DNA damage response pathways - Rad54/Ku70 mutant cell line (AID 743015). Also: nearly all actives have a fitted effect of over 60% in size. Also: potency is read from the fitted curve at half-maximal effect.
The target of assay [15] is Estrogen receptor (Homo sapiens) (UniProt P03372). Briefly: qHTS assay to identify small molecule antagonists of the estrogen receptor alpha (ER-alpha) signaling pathway (AID 743069; active = well fitted curve in the direction sought with a large enough effect in the signal ratio in the repeat runs, not every such curve was filed as active; the % refers to the signal ratio; also: potency is read from the fitted curve at half-maximal effect). The procedure, abridged: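 HEK293 ER-alpha-UAS-bla GripTite cells, held overnight in 2% charcoal-stripped FBS, 5,000 cells/well, preincubated 4 h, then compound plus 17beta-estradiol for 18 h at 37C. Beta-lactamase read by LiveBLAzer B/G FRET substrate, 2 h at room temperature.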
Chain of Estrogen receptor (Homo sapiens) (P03372 whole entry, looked up): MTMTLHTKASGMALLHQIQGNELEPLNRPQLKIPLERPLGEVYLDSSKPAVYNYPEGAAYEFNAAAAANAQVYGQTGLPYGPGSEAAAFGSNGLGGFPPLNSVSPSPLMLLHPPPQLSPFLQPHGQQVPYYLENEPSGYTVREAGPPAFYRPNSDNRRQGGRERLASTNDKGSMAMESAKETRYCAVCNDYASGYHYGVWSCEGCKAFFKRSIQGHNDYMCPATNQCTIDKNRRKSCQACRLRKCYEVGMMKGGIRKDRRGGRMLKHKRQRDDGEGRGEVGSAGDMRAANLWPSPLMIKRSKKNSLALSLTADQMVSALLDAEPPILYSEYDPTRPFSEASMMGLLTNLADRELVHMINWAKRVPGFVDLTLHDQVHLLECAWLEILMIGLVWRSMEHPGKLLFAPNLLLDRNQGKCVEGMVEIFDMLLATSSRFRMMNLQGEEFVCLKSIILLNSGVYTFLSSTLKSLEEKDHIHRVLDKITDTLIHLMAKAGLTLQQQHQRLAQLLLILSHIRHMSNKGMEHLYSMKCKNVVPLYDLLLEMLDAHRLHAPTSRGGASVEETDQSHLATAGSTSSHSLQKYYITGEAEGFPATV

Assay [16] can be described thus: qHTS assay to identify small molecule antagonists of the estrogen receptor alpha (ER-alpha) signaling pathway using the BG1 cell line - cell viability counter screen (AID 743081).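 Also: compound given together with 17beta-estradiol as the ER stimulus; series mostly up to about 70 µM; nearly all actives have a fitted effect of over 45% in size.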
The target in assay [17] is Androgen receptor (Homo sapiens) (UniProt P10275). Briefly: qHTS assay to identify small molecule antagonists of the androgen receptor (AR) signaling pathway (AID 743035; active = well fitted inhibition curve with a large enough effect in the signal ratio in the repeat runs, not every such curve was filed as active; the % refers to the signal ratio). The procedure, abridged: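 Beta-lactamase FRET read (2 h RT incubation with LiveBLAzer B/G) following 16 h of compound plus R1881 treatment of AR-UAS-bla HEK293 cells, which had been pre-incubated 4 h at 37C.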
Chain of Androgen receptor (Homo sapiens) (P10275 whole entry, looked up): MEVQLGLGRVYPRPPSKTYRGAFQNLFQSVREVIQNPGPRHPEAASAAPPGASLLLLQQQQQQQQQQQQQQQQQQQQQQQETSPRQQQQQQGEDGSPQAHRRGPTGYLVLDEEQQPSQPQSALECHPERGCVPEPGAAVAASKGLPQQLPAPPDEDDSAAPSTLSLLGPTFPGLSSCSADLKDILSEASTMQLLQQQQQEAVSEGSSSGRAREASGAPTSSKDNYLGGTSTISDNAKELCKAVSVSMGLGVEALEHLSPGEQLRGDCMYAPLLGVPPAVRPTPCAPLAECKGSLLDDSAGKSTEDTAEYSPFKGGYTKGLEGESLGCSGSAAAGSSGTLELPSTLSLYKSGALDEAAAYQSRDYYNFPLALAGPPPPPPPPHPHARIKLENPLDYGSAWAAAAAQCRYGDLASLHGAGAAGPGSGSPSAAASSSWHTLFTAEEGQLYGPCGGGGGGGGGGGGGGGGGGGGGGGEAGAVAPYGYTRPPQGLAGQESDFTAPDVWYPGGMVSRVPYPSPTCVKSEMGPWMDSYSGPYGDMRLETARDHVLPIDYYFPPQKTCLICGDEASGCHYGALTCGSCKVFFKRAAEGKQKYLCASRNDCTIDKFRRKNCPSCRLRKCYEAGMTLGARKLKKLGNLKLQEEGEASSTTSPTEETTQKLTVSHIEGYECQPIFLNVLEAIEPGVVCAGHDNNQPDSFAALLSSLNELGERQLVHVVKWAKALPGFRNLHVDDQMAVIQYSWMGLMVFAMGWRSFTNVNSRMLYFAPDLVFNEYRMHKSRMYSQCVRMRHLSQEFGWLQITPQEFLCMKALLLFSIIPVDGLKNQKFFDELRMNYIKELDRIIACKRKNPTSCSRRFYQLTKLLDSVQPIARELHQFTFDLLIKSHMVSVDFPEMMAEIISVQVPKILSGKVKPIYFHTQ

Assay [18] shares this target. As to the kind of experiment: qHTS assay to identify small molecule agonists of the androgen receptor (AR) signaling pathway using the MDA cell line (AID 743040; also: nearly all actives have a fitted effect of over 20% in size). Put shortly: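 MDA-kb2 breast carcinoma cells carrying MMTV-luciferase (responsive to AR and GR), plated 5 h then treated 16 h with compounds at 37C, 0% CO2. Read-out was ONE-Glo luminescence after 30 min at room temperature.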

Assay [19] has the same target. As to the kind of experiment: qHTS assay to identify small molecule antagonists of the androgen receptor (AR) signaling pathway using the MDA cell line (AID 743042; also: nearly all actives have a fitted effect of over 55% in size). Put shortly: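 MDA-kb2 breast carcinoma cells carrying MMTV-luciferase (AR/GR responsive) were co-treated with compounds and the agonist R1881 for 16 h at 37C. Inhibition read as ONE-Glo luminescence; CellTiter-Fluor fluorescence measured in parallel for cytotoxicity.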

Inconclusive results are not listed. The source made the active and inactive calls. Unless noted, calls follow the shape of the dose curve; as a rule, active = well fitted curve in the direction sought with a large enough effect in the repeat runs; inconclusive = weak or mixed curves; inactive = no such curve, though single readings can be large; an effect the other way counts as inactive or inconclusive.

For the compound `CCCCCCCCCCC[C@@H](C[C@@H]1OC(=O)[C@H]1CCCCCC)OC(=O)[C@H](CC(C)C)NC=O`, the Potency entry in assay [1], in assay [4], in assay [5], in [6], in [7] and in assay [9] was “inactive” throughout. Moreover, the Potency entry in assay [10], in assay [11], in assay [12] and in [13] was “inactive” throughout. Further, the Potency in assay [2] was 1.06 µM (active); in assay [3], 0.376 µM (active). Further, the result in [8] was inactive.
For the compound `CCc1ccc(Br)cc1`, the Potency entry in assay [1], in assay [2], in assay [3], in assay [14], in assay [5] and in assay [6] was “inactive” each time. Besides, the Potency entry in assay [7], in assay [15], in [9], in assay [10], in assay [12] and in assay [16] was “inactive” throughout. The Potency result in [13] is “inactive”. Moreover, the compound was called inactive in assay [8].
Turning to `OCC(F)(F)F`, the Potency entry in assay [1], in assay [2], in [3], in [14], in [5] and in assay [7] was “inactive” throughout. Further, the Potency entry in assay [9], in assay [16] and in [13] was “inactive” in each case. Also, the compound was classed as inactive in assay [8].
For the compound `OC12N=C(c3ccccc3)SC1Cc1cc(Cl)ccc12` (centres undefined), the Potency result in assay [1], in assay [5], in assay [9], in assay [10], in [16] and in assay [13] was “inactive” in each case. The Potency is 68.6 µM (active) in assay [2]; 68.6 µM (active) in assay [3]; 43.3 µM (active) in [14]; 61.1 µM (active) in assay [7]; 54.9 µM [inhibitor] (active) in assay [15]; 27.3 µM (active) in assay [11].
In the case of `COC(C)=O`, the Potency result in assay [1], in assay [2], in assay [3], in assay [14], in assay [5] and in assay [6] was “inactive” each time. Also, the Potency result in assay [7], in assay [15], in assay [9], in [10], in [11] and in [12] was “inactive” in each case. The Potency entry in [16] and in [13] was “inactive” throughout. For the same compound, the outcome in assay [8] was inactive.
On to `CCOc1ccc2ccccc2c1C(=O)N[C@@H]1C(=O)N2[C@@H]1SC(C)(C)[C@@H]2C(=O)O`, for which the Potency entry in assay [1], in assay [2], in assay [3], in assay [14], in assay [17] and in assay [5] was “inactive” in each case. For the same compound, the Potency entry in assay [19], in [6], in assay [15], in [9], in [10] and in assay [11] was “inactive” each time. The Potency entry in assay [12], in assay [16] and in assay [13] was “inactive” in each case. The compound was classed as inactive in assay [18] and in [8].
Consider `CC(N=C(NC#N)Nc1ccncc1)C(C)(C)C` (centres undefined), for which the Potency result in assay [1], in assay [3], in assay [4], in [5], in [6] and in [9] was “inactive” in each case. The Potency result in assay [16] is “inactive”. For the same compound, the compound was called inactive in [8].
In the case of `Cc1ccc(-c2ccccc2)cc1`, the Potency result in assay [1], in [2], in assay [14], in assay [4], in assay [5] and in assay [6] was “inactive” in each case. Besides, the Potency entry in assay [9], in assay [16] and in assay [13] was “inactive” each time. For the same compound, the compound was called inactive in assay [8].
As to `Nc1ccc(Oc2ccc(Cl)cc2)cc1`, the Potency entry in assay [1], in assay [2], in assay [4], in [5], in [6] and in assay [9] was “inactive” throughout. Also, the Potency result in assay [10], in [11] and in assay [16] was “inactive” each time. For the same compound, the Potency in assay [14] was 59.8 µM (active); in assay [7], 30 µM (active); in assay [13] it was 23.8 µM (active). Also, in assay [8], the call was inactive.
On to `Cc1cc(C(C)(C)C)cc(C)c1CC1=NCCN1`, for which the Potency result in assay [1], in assay [2], in assay [14], in assay [5], in assay [6] and in assay [15] was “inactive” in each case. Besides, the Potency entry in assay [9], in assay [10], in [11], in [12], in [16] and in assay [13] was “inactive” in each case. Also, the call in assay [8] was inactive.
On to `OC1CCC(C2CCCCC2)CC1` (centres undefined), for which the Potency result in assay [1], in [2], in assay [5], in assay [6], in assay [7] and in assay [15] was “inactive” throughout. Also, the Potency entry in [9], in [10], in [12], in assay [16] and in assay [13] was “inactive” each time. Also, the outcome in assay [8] was inactive.
With `CCCNCCC`, the Potency entry in [1], in [3], in assay [14], in assay [4], in assay [5] and in assay [6] was “inactive” throughout. For the same compound, the Potency entry in assay [7], in assay [16] and in assay [13] was “inactive” each time. The call in [8] was inactive.
Take `C1CCC(SSC2CCCCC2)CC1`: the Potency entry in assay [1], in [2], in [14], in [4], in assay [5] and in [7] was “inactive” each time. Moreover, the Potency result in [15], in assay [10], in assay [11], in [12], in assay [16] and in [13] was “inactive” each time. Further, the outcome in assay [8] was inactive.
With `CCC(C)[O-].CCC(C)[O-].CCOC(=O)/C=C(/C)[O-].[Al+3]`, the Potency result in assay [1], in [2], in assay [3], in assay [5], in assay [6] and in assay [9] was “inactive” throughout. Further, the Potency entry in assay [16] was “inactive”.
Regarding `Nc1ccc(NCCO)c([N+](=O)[O-])c1`, the Potency entry in assay [1], in [2], in assay [14], in assay [4], in assay [9] and in assay [13] was “inactive” throughout. Also, the Potency in assay [6] was 54.5 µM (active). In addition, in assay [8], the compound was called inactive.
As to `CC(C)CCCCCOC(=O)CCS`, the Potency result in [1], in [2], in assay [14], in assay [4], in assay [5] and in [6] was “inactive” each time. Moreover, the Potency entry in assay [7], in assay [15], in [9], in [10], in [11] and in [12] was “inactive” in each case. Also, the Potency result in [16] and in assay [13] was “inactive” each time. For the same compound, in assay [8], the compound was called inactive.
On to `COCCOc1cc2cc(C(=O)NC3CCN(C(C)C)CC3)n(CC(=O)Nc3ccc(Cl)cn3)c2cn1`, for which the Potency result in assay [1], in [3], in assay [4], in assay [5], in assay [9] and in assay [16] was “inactive” each time. The Potency result in assay [13] was “inactive”. Moreover, the Potency in assay [6] was 60.4 µM (active). Further, in assay [8], the compound was called inactive.

The record behind these values is PubChem BioAssay (Tox21).
